A selection: hits, their analogues and other compounds. The true share with any hit is near 3.9%.
AHR activator: AHR activators, primary screen, cell-based, luminescence, luciferase reporter, human | AHR-responsive luciferase reporter cells | activation, % at 5 µM | 320,000 tested, 2.5% active; in the data active = activation above about 47%
PLCg1 inh: PLC-gamma1 enzyme inhibitors, primary screen, biochemical, fluorescence, purified enzyme; 370,000 tested, 0.84% active; fluorogenic substrate; AID 720700, 2013; inhibition, % at 12.2 µM; in the data active = inhibition above about 9.5%
PLCb3 inh: human PLC-beta3 inhibitors, primary screen, biochemical, fluorescence. Purified PLC-beta3, fluorogenic substrate. 1-phosphatidylinositol 4,5-bisphosphate phosphodiesterase beta-3 (Homo sapiens), Q01970. AID 720704, 2013. 370,000 tested, 0.18% active. inhibition, % at 12.2 µM; in the data active = inhibition above about 11%
sPLA2-III inh: human group III sPLA2 inhibitors, primary screen, biochemical, QFRET, BODIPY PC-A2 liposome substrate; Group 3 secretory phospholipase A2 (Homo sapiens), Q9NZ20; QFRET BODIPY PC-A2 liposome hydrolysis, fluorescence; inhibition, % at 12.2 µM; 370,000 tested, 0.56% active; AID 743126, 2013;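 active = inhibition above mean plus 3 SD of compounds lying within the high and low control bounds, cut at about 19% in these data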
Target sequence (Q9NZ20 whole entry, looked up): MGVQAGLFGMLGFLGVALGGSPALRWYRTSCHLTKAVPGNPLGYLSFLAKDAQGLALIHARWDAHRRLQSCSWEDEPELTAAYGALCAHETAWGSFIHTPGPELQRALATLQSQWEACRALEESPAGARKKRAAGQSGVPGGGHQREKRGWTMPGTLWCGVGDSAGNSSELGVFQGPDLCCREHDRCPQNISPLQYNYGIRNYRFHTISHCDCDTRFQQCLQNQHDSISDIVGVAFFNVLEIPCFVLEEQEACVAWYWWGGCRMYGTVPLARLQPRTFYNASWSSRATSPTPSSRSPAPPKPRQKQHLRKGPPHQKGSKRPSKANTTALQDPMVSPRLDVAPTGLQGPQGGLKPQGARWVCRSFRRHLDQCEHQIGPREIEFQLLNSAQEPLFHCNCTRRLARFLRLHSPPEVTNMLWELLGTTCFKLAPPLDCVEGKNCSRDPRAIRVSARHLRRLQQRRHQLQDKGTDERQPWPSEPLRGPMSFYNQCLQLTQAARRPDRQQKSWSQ
HIF activator: HIF pathway transcriptional activators, primary screen, cell-based, U2OS HRE-luciferase, luminescence. U2OS HRE-luciferase reporter; normalized: DMSO 0%, desferrioxamine 100%. activation, % at 7.5 µM (by protocol). 300,000 tested, 0.32% active. AID 1910, 2009;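 active = mean activation of at least 10% of the iron chelator positive control signal, with at least half of replicates also reaching 10%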
Yeast superoxide: reduction of superoxide in aged yeast, primary screen, HTS | superoxide response (% of plate mean), % at 10 µM | S. cerevisiae aged cells, superoxide DHE fluorescence; stronger effect = lower value | 330,000 tested, 0.18% active | AID 2690, 2010;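 active = superoxide response under a set limit, about three screen SD below normal, cut at about 65% in these data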;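 also: yeast aged for seven days with compound at 30 °C before DHE staining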
AHR act cf: AHR activators, confirmation, cell-based, luminescence, luciferase reporter, human | activation, % at 9 µM | human cells, AHR-responsive luciferase reporter | AID 2845, 2010 | shares compounds with AHR activator | 2,300 tested, 87% active; in the data active = activation above about 49%;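 also: HepG2 hepatoma cells carrying a DRE-driven firefly luciferase reporter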
PXR act counter: human PXR activators, counter-screen for AHR activator project, cell-based, luciferase luminescence. shares compounds with AHR activator. cell-based PXR reporter. activation, % at 11.6 µM. 2,300 tested, 88% active. AID 434939, 2010; in the data active = activation above about 11%;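 also: human hepatoma DPX-2 cells expressing full-length human PXR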
Large screens that a line does not name were inactive (follow-up assays come after a bar, where shown).

Cc1nc2ccccc2c2oc(C(=O)N3CCN(c4ccc([N+](=O)[O-])cc4)CC3)cc12	none
C=CCn1c(=N)n(CC(=O)c2cccc([N+](=O)[O-])c2)c2ccccc21	AHR activator 85.1 | AHR act cf 128.3 | PXR act counter 58.5
COc1ccccc1C(=O)NNC(=S)NC(=O)c1cc(OC)c(OC)c(OC)c1	none
Cc1cccc(Nc2nc(-c3cccs3)cs2)n1	AHR activator 87.2 | AHR act cf 160.5 | PXR act counter 20.8
NNc1nc2sc3c(c2c(=O)[nH]1)CCc1ccccc1-3	AHR activator 132.7 | AHR act cf 77.8
O=C(NC(=S)Nc1ccc(Br)cn1)c1cccs1	AHR activator 83.6 | AHR act cf 116.1 | PXR act counter 16.0
CCOc1ccccc1NC(=O)CN(c1ccc(C)cc1)S(=O)(=O)c1c(C)noc1C	none (no result: HIF activator)
C/C=C/C(=O)OCC(=O)Nc1cc(-c2cc(C)c(C)cc2C)nn1-c1ccccc1	AHR activator 105.3 | AHR act cf 90.5 | PXR act counter 84.9
COc1ccc(N=Nc2cc(C)ccc2O)cc1	none
O=C(NN=Cc1ccc2c(c1)OCO2)NN=Cc1ccc2c(c1)OCO2	none (no result: AHR activator, HIF activator, Yeast superoxide)
Cc1ccccc1CN1CCC(CNC(=O)C2CCCN(c3ncnc4c3nc3n4CCCCC3)C2)CC1 (stereo not given)	none
CCOc1ccccc1NC(=O)c1ccoc1C	AHR activator 80.9 | AHR act cf 88.8 | PXR act counter 12.9
O=C(CNC(=O)c1ccccc1)N/N=C/c1cn[nH]c1-c1ccccc1	AHR activator 145.9 | AHR act cf 92.5 | PXR act counter 20.1
COc1ccc(NCc2nn(CC(=O)c3ccc(Br)cc3)c3[n+]2CCCCC3)cc1	none
Cc1ccc(NC(=O)c2noc3c2CCc2ccccc2-3)cc1	AHR activator 101.8 | AHR act cf 133.0 | PXR act counter 20.3
N=c1n(CC(=O)c2ccc([N+](=O)[O-])cc2)c2ccccc2n1Cc1ccccc1	none
Cc1c(-c2ccc(Br)cc2)nc2ccccn12	AHR activator 165.2 | AHR act cf 171.6 | PXR act counter 14.5
Cn1nc(C(=O)Nc2ccc3c(c2)OCO3)c2ccccc2c1=O	AHR activator 123 | AHR act cf 107 | PXR act counter inactive
Nc1c(Cl)cc(-c2csc(NCCc3nc4cc(Cl)c(Cl)cc4n3CCCO)n2)cc1Cl	AHR activator 131 | AHR act cf 113 | PXR act counter 82
COc1ccccc1N1CCN(C(=O)c2ccc(N(C)S(=O)(=O)c3ccccc3)cc2)CC1	none
CC(C)c1ccc(S(=O)(=O)/N=C2\C=C(NS(=O)(=O)c3ccccc3)C(=O)c3ccccc32)cc1	AHR activator 83.4 | AHR act cf inactive | PXR act counter 130.3
OC(c1ccc(F)cc1)c1ncc(-c2cccc3ccccc23)[nH]1 (stereo not given)	none (no result: AHR activator, HIF activator, Yeast superoxide)
COc1cccc(-n2c(SCC(=O)Nc3cc(C)on3)nc3c([nH]c4ccccc43)c2=O)c1	AHR activator 102.8 | AHR act cf 103.4 | PXR act counter 63.1
Cc1cc(C)n(Cc2ccc(C(=O)NN)o2)n1	none
CC(C)(C)C1=Nn2c(nnc2-c2ccc(C(C)(C)C)cc2)SC1	none (no result: AHR activator, HIF activator, Yeast superoxide)
COc1ccc(OC)c(CNc2ccc3c(c2)nc(C)n3C)c1	none
O=c1ccc(-c2n[nH]c(=S)n2-c2ccc(F)c(Cl)c2)n[nH]1	none
C[C@H](CO)N1C[C@H](C)[C@@H](CN(C)S(C)(=O)=O)OCc2cnnn2CCCC1=O	none (no result: AHR activator, HIF activator, Yeast superoxide)
C#CCn1c(O)c(N=NC(=O)CNC(=O)/C=C/c2ccccc2)c2ccccc21	AHR activator 91.4 | AHR act cf 106.9 | PXR act counter 52.3
CCCCCCCCN1C(=O)[C@@H](CC(=O)N2CCOCC2)C[C@@]2(C(=O)OC)C1=C[C@H](C(C)C)O[C@@H]2C1CC1	none (no result: AHR activator, HIF activator, Yeast superoxide)
Clc1cccc(-c2ccc(-c3nc4ccccn4c3NCc3ccccc3)cc2)c1	AHR activator 97.6 (no result: HIF activator) | AHR act cf 70.8 | PXR act counter inactive
O=C(Nc1ccccc1)c1cc([N+](=O)[O-])ccc1NCc1cccnc1	AHR activator 83.2 | AHR act cf 104.4 | PXR act counter 41.4
O=C(NCc1cccc(C(F)(F)F)c1)O[C@H]1CC[C@@]23CCCN2C(=O)CCC[C@H]3C1	none (no result: AHR activator, HIF activator, Yeast superoxide)
COc1ccc(-c2oc3ccc(N4CCOCC4)cc3c2/C=C/c2ccc(OC)c(OC)c2)cc1	none
COc1cc(/C=N/Nc2nc3ccccc3[nH]2)cc(OC)c1O	AHR activator 81 | AHR act cf inactive | PXR act counter inactive
COC(=O)[C@]12C[C@H](CC(=O)N3CCC(c4ccccc4)CC3)C(=O)N(CCC3=CCCCC3)C1=C[C@H](C1CCCC1)O[C@@H]2C	none (no result: AHR activator, HIF activator, Yeast superoxide)
COc1ccc(S[C@]2(C(=O)N3CCCC3)CC(=O)N[C@@H]2c2ccc(OC)cc2)cc1	none (no result: AHR activator, HIF activator, Yeast superoxide)
Nc1cccc(-c2nc3ccccc3s2)c1	AHR activator 116 | AHR act cf 96 | PXR act counter inactive
Cc1[nH]c2ccccc2c1C(=O)/C=C/c1ccccc1	AHR activator 165.7 | AHR act cf 140.1 | PXR act counter 200.0
O=C1C=C(c2ccc(C(=O)O)cc2)C[C@@H](c2ccc(F)cc2)C1	none (no result: HIF activator)
COCC(=O)N1CCC(Oc2ccc(C(=O)N(C)CCCC3CCCC3)cc2)CC1	none
Cc1nc(-c2ccccn2)sc1C(=O)Nc1ccc(F)cc1F	AHR activator 95 | AHR act cf inactive | PXR act counter 26
Cc1ccc(S(=O)(=O)N[C@H](C(=O)OCC(=O)NC(=O)C2CCCCC2)C(C)C)cc1	none (no result: HIF activator)
Cc1[nH][nH]c(=O)c1N=Nc1ccc(Br)c(Cl)c1	AHR activator 85.3 | AHR act cf 127.6 | PXR act counter 10.8
Cc1ccc(NC(=O)C2CCN(c3nnc(-n4cccc4)s3)CC2)c(C)c1	none (no result: AHR activator, HIF activator, Yeast superoxide)
Cc1ccsc1C=Nn1c(-c2n[nH]c3c2CCC3)n[nH]c1=S	none (no result: AHR activator, HIF activator, Yeast superoxide)
CS(=O)(=O)c1ccc(-c2nn[nH]n2)cc1	none

Compound activity deposited in PubChem BioAssay by several laboratories.
